The whole screen tested about 360,000 compounds, of which about 9,100 (2.5%) were called active. About 4% were inconclusive and are not listed. This is one part of a sample in which actives are shown more often than they occur. Values without a mark were called inactive. Rule as the data show it: active = max response below about -50%; inconclusive = no clear call, values can overlap the other calls; inactive = above that.
% is scaled to controls: 0 for no effect and ±100 for the full control effect.

Chain of D(3) dopamine receptor (Homo sapiens) (P35462 whole entry, looked up): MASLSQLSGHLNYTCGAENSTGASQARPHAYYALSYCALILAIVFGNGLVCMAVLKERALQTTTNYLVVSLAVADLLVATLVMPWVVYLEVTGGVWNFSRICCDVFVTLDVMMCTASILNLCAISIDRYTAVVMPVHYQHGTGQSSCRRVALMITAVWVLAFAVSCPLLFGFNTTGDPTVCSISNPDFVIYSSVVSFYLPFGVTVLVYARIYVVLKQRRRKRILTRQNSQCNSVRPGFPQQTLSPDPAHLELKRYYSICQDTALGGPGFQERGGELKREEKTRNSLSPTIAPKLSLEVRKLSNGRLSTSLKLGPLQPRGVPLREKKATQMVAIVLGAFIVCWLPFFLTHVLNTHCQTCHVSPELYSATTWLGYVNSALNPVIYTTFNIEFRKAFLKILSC

The target in this assay is D(3) dopamine receptor (Homo sapiens) (UniProt P35462). Put plainly: qHTS of D3 Dopamine Receptor Antagonist: qHTS. The following applies: D3R cells, DiscoveRx beta-arrestin luminescence, antagonist mode; hits give low values. The procedure, abridged:
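Cells plated overnight at 1500 cells/well, then exposed to library compounds with dopamine controls for 90 minutes at 37 degrees C. DiscoveRx reagent added for 30–60 minutes at room temperature; luminescence read, quantitative HTS format.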
Consider `CC(C)Nc1ncnc2c1ncn2[C@H]1CN(Cc2ccncc2)C[C@@H](CO)O1`, for which the max response, negative = inhibition was 4.5%. As to `Cc1nccn1-c1ccc(NC(=O)[C@H]2O[C@@H](n3ccc(=O)[nH]c3=O)[C@H](O)[C@@H]2O)cc1`, the max response, negative = inhibition is 23.4%. For `Clc1ccc(-n2nnnc2-c2cnc(-c3ccccn3)nc2-c2cccs2)cc1`, the max response, negative = inhibition was -60.1% (active). Turning to `COc1ccc(Br)c(Cn2c(C)c(C(=O)NCc3cccs3)sc2=O)c1`, the max response, negative = inhibition is -59.3% (active). For `COc1ccc(-c2[nH][nH]c(=O)c2NC(=O)c2ccc([N+](=O)[O-])cc2)cc1`, the max response, negative = inhibition is -25.3%. Regarding `CC1(C(=O)NS(=O)(=O)c2ccc3ccccc3c2)CCN1C(=O)C1(c2ccc(Cl)cc2)CCC1` (stereo not drawn), the max response, negative = inhibition is -21.3%. To `CCOC(=O)[C@]12CCCC=C1N(CCC1=CCCCC1)C(=O)[C@H](CC(=O)N1CCSCC1)C2` belongs 21.2%; to `COc1ccc(S(=O)(=O)Nc2ccc3cn[nH]c3c2)cc1[N+](=O)[O-]`, -18.8%. To `Cc1ccc(C(=O)N/C(=C/c2cccnc2)C(=O)O)cc1` belongs 0%; to `CCN(CC)c1ccc(/C=N/NC(=O)c2cnccn2)c(O)c1`, -57.7% (active); to `CC(C)(C)OC(=O)N1CCN(C(=O)c2[nH]c(C(F)(F)F)nc2-c2ccccc2)CC1`, 11.8%. Regarding `CC1(C(=O)Nc2cccc(Oc3ccccc3)c2)CCN1Cc1ccccc1Cl` (stereo not drawn), the max response, negative = inhibition is 11.7%.

With `Cc1cc(C)cc(NC(=O)C2CCCN2S(=O)(=O)c2cccc3cccnc23)c1` (stereo not drawn), the max response, negative = inhibition was -1.4%. On to `CC(=O)Nc1cnc(-c2ccc(O)cc2C)cn1`, for which the max response, negative = inhibition is 12.9%. On to `COc1ccc(Nc2ccc3ccccc3c2)cc1`, for which the max response, negative = inhibition is -3.21%. Consider `O=C(NNS(=O)(=O)Cc1ccccc1)c1ccc([N+](=O)[O-])cc1`, for which the max response, negative = inhibition was -19%. As to `CCCNC(=O)C1(C)CCCN(Cc2cccc(C(F)(F)F)c2)C1` (stereo not drawn), the max response, negative = inhibition was 27.1%.

In the case of `COC(=O)Cc1c(O)ccn(Cc2cccc(C(F)(F)F)c2)c1=O`, the max response, negative = inhibition was -71.6% (active). To `O=C(NNC(=O)c1ccccc1O)c1ccccc1O` belongs 5.67%; to `CCOc1ccc(NS(=O)(=O)c2ccc(C(=O)NC3CCN(Cc4ccccc4)CC3)cc2)cc1`, -68.8% (active). `COc1ccc(-c2nc(CS(=O)CC(=O)NCc3ccccc3)c(C)o2)cc1OC` (stereo not drawn): the max response, negative = inhibition is -17%. As to `CCN1CCN(CCCCOc2ccccc2F)CC1`, the max response, negative = inhibition is -71.5% (active). As for `CCCCN(C(C)=O)c1ccc2c(c1)C1CC2CCN1Cc1ccccc1` (stereo not drawn), the max response, negative = inhibition was -22%. Turning to `CCOC(=O)[C@]12CCCC=C1N(Cc1ccc(Cl)cc1Cl)C(=O)[C@H](CC(=O)N1CCCCC1)C2`, the max response, negative = inhibition is -25.8%.

As for `O=C(O)c1cccc(NC(=O)c2cc(-c3cccc(Cl)c3)nc3ccccc23)c1`, the max response, negative = inhibition was 14.5%.

Consider `O=C(NCc1ccccc1Cl)c1csc([C@@H]2O[C@H](CO)[C@@H](O)[C@H]2O)n1`, for which the max response, negative = inhibition is 0%.

For the molecule `Cc1c(C(=O)NCC2CC2)sc(=O)n1Cc1cccc(F)c1`, the max response, negative = inhibition was 11.5%. For the molecule `O=C(Nc1ccccc1)O/N=C1/CCCc2occc21`, the max response, negative = inhibition was -1.95%. For the molecule `CC(=O)c1ccc(Nc2nc(C(N)c3ccccc3Cl)cs2)cc1` (stereo not drawn), the max response, negative = inhibition was 0%. On to `Cc1cccc(C)c1NC(=O)C(c1cccc(F)c1)N1CCN(C)CC1` (stereo not drawn), for which the max response, negative = inhibition is -13.2%. For the molecule `COc1ccc(/C=N/NC(=O)CNC(=O)c2ccc(S(=O)(=O)N3CCCC3)cc2)c(OC)c1`, the max response, negative = inhibition was -0.269%. As to `CCN(CC)CCOCCOc1ccc(Cl)c2ccccc12`, the max response, negative = inhibition was -29.6%. Turning to `Cc1cc(NC(=O)c2ccc(F)cc2)ccc1NC(=O)c1ccco1`, the max response, negative = inhibition is -99.6% (active). To `COc1ccc(C(CNC(=O)c2cccc(S(=O)(=O)Nc3ccccc3Cl)c2)N2CCOCC2)cc1` (stereo not drawn) belongs 22.5%. Take `C[C@@H]1CN([C@H](C)CO)C(=O)CCCn2nncc2CO[C@@H]1CN(C)S(=O)(=O)c1cccc(C#N)c1`: the max response, negative = inhibition is -18.1%. For `O=C(NCCS(=O)(=O)NCc1ccc(F)cc1)c1ccccc1` the value was -8.19%; for `CCCCCOc1ccc(/C=C/C(=O)NCCc2nc3ccccc3[nH]2)cc1OC`, 53.6%; for `COc1ccc(NC(=O)NC2CC3CCCC(C2)N3Cc2ccccc2)cc1` (stereo not drawn), -65.9% (active). To `CCc1ccccc1NC(=O)CSc1nnc([C@@H](NC(=O)OC(C)(C)C)C(C)CC)o1` (stereo partly drawn) belongs -1.74%; to `O=S(=O)(c1ccc(Br)cc1)c1nc(-c2ccccc2)oc1N1CCOCC1`, -1.47%. For the molecule `CCOC(=O)N1CCN(C(=O)C[C@@H]2C[C@@]3(C(=O)OC)CCCCC=C3N(CCC3=CCCCC3)C2=O)CC1`, the max response, negative = inhibition is 18.8%. In the case of `COc1ccc(C)cc1N(C(=O)Cn1nnc(-c2ccc(C)o2)n1)C(C(=O)NC1CCCC1)c1ccncc1` (stereo not drawn), the max response, negative = inhibition was -57.8% (active). Consider `COC(=O)COc1ccc(S(=O)(=O)N2CCOCC2)cc1`, for which the max response, negative = inhibition was 20.2%. Take `CCCNC(=O)C[C@@H]1CC[C@@H]2[C@H](COC[C@H](O)CN2C(=O)c2cc(Cl)cc(Cl)c2)O1`: the max response, negative = inhibition was 13.7%.

Consider `O=C1c2ccccc2C(=O)C1C(=O)C1CC1`, for which the max response, negative = inhibition was 4.87%. For `Cc1ccc(CN2CCN(/N=C/c3ccco3)CC2)c(C)c1` the value was -78.6% (active); for `N#CCCC(C#N)(c1cccnc1)N1CCOCC1` (stereo not drawn), -3.79%. `CC(=O)Nc1ccc(N2C(=O)C3C4C=CC(CC4)C3C2=O)cc1` (stereo not drawn): the max response, negative = inhibition is 3.35%. Consider `Cc1ccc2[nH]cc(CCNC(=O)C3CCCCC3)c2c1`, for which the max response, negative = inhibition is 11.6%. With `CCN(CC)C(=O)CC(c1ccc2c(c1)OCO2)c1c(OC)cc(OC)c2c(-c3ccccc3)cc(=O)oc12` (stereo not drawn), the max response, negative = inhibition was 0.75%. Regarding `COc1cc2c(cc1OC)C(C(C)C)=NC(C)(C)C2`, the max response, negative = inhibition was -19.9%. For `O=C(Nc1ccc(CSc2ccccc2)cc1)c1ccc(CN2CCOCC2)cc1` the value was 2.28%; for `Cc1c(NC(=O)c2coc(=O)c(Br)c2)c(=O)n(-c2ccccc2)n1C`, -83.3% (active).

For the molecule `CCOCC(=O)Nc1ncc(S(=O)(=O)c2ccc([N+](=O)[O-])cc2)s1`, the max response, negative = inhibition was 8.75%. `Cc1nc2c(OCc3cccc(Cl)c3)cccn2c1N(C)CC1CC1`: the max response, negative = inhibition is -0.943%.

For the molecule `CC1CN(C(=O)CCC(=O)NC2CCN(Cc3ccccc3)CC2)c2ccccc2O1` (stereo not drawn), the max response, negative = inhibition is -13.6%. `CCc1nc2c(OCCOc3ccc(F)cc3)cccn2c1N(C)C(=O)c1ccccc1F`: the max response, negative = inhibition is 9.16%. Take `O=S1(=O)CC(N2CCN(Cc3ccccc3F)CC2)CN1Cc1cn(Cc2ccccc2)nn1` (stereo not drawn): the max response, negative = inhibition is 0%. On to `O=[N+]([O-])c1ccc(N2CCN(CC(O)COc3ccccc3)CC2)cc1` (stereo not drawn), for which the max response, negative = inhibition was -27.1%. As to `CCOc1ccc2[nH]c(=O)c(CN(CCCO)C(C)=O)cc2c1`, the max response, negative = inhibition is 3.99%. As to `O=C1NN(c2ccccc2)C(=O)/C1=C/c1ccc(-c2cccc(C(=O)O)c2)o1`, the max response, negative = inhibition was -54.9% (active). Consider `CCCNC(=O)C1CC(=O)N(c2ccc(OCc3ccccc3)cc2)C1` (stereo not drawn), for which the max response, negative = inhibition is 0%.

Regarding `CCc1nnc(NC(=O)c2cc(S(=O)(=O)N3CCCCC3)ccc2C)s1`, the max response, negative = inhibition was -2.53%. On to `C[C@H]1CN([C@@H](C)CO)C(=O)c2cc(-c3cccc(F)c3)cnc2O[C@@H]1CN(C)S(C)(=O)=O`, for which the max response, negative = inhibition is 17.3%.

On to `COC(=O)C1=C(C)N(C)C(=O)NC1c1ccc([N+](=O)[O-])o1` (stereo not drawn), for which the max response, negative = inhibition was -10.8%. With `Cn1c(CC(=O)NNC(=O)c2ccccc2F)nc2ccccc21`, the max response, negative = inhibition was 5.88%. For `O=C(OCc1ccccc1)N1CCC2CC1c1ccc(-c3ccc4c(c3)OCO4)cc12` (stereo not drawn), the max response, negative = inhibition was -78.9% (active). To `Cc1ccc(S(=O)(=O)N2CCC(=O)N([C@H](COCc3ccccc3)C(C)C)CC2)cc1` belongs 8.56%. As for `Cc1cn([C@H]2C[C@H](O)[C@@H](CNC(=O)[C@H](N)Cc3cccnc3)O2)c(=O)[nH]c1=O`, the max response, negative = inhibition is 22.6%. To `Cc1n[nH]c(=S)n1/N=C/c1ccc(Br)o1` belongs -55% (active); to `C#CCOCCOCCOCCNc1nc(N2CCN(C(=O)[C@H](C(C)C)n3cc(CCO)nn3)CC2)nc(N2CCN(C(=O)[C@H](C(C)C)n3cc(CCO)nn3)CC2)n1`, 8.41%; to `Cc1cc(O)ccc1-c1cc(C(=O)NCc2cc(C(F)(F)F)cc(C(F)(F)F)c2)[nH]n1`, -17.9%. As for `CCOc1ccc(NS(=O)(=O)c2ccc(C(=O)NCC3CCCO3)cc2)cc1` (stereo not drawn), the max response, negative = inhibition is -69.2% (active). Regarding `O=C(Nc1ccccc1)N1CCC(C(=O)N2CCN(Cc3ccccc3)CC2)CC1`, the max response, negative = inhibition is 0%. Regarding `COC(=O)C1=CN(c2c(C)cc(C)cc2C)C(N)=C(C#N)C1c1cccc(F)c1` (stereo not drawn), the max response, negative = inhibition was 2.73%.

Take `CC1=C/C(=N\OS(=O)(=O)c2ccccc2)C=CC1=O`: the max response, negative = inhibition was -80.7% (active). For `COc1ccc(OC)c(NC(=O)c2cc(-c3cc(F)ccc3OCC3CCCO3)n[nH]2)c1` (stereo not drawn) the value was 8.86%; for `CCCc1ccc(S(=O)(=O)N2CCN(C(=O)c3cc(C)on3)CC2)cc1`, 15.8%. For `Clc1ccc(-c2cccc3nccn23)cc1`, the max response, negative = inhibition is 0%. Regarding `O=C(NCc1cccnc1)c1cc(C2CCCN(C(=O)C3CCCCC3)C2)on1` (stereo not drawn), the max response, negative = inhibition was 6.18%. For `C[C@@H]1CN([C@@H](C)CO)C(=O)CCCn2cc(nn2)CO[C@H]1CN(C)S(=O)(=O)c1ccc(-n2cccn2)cc1` the value was -5.35%. On to `O=C(COc1ccc(Cl)cc1)NCCC1=CCCCC1`, for which the max response, negative = inhibition was -11.2%. As for `O=c1[nH][nH]c(C(F)(F)F)c1C=NCc1ccccc1Cl`, the max response, negative = inhibition is -70.6% (active). As to `CN(C)C(CNC(=O)c1cc2ccccc2o1)c1ccccc1` (stereo not drawn), the max response, negative = inhibition was -82.9% (active). For `CC1(C(=O)Nc2cccc3c2CCCC3)CCN1C(=O)C1(c2ccccc2)CC1` (stereo not drawn) the value was 11.6%. Turning to `COc1cccc(CNc2nc(NCc3ccccc3OC)nc3ccsc23)c1`, the max response, negative = inhibition is 31.6%.

As to `COc1cccc(OC)c1C(=O)N1CCN(Cc2ccccc2F)CC1`, the max response, negative = inhibition was -6.64%. On to `CC(=O)c1cc2c(cc1NC(=O)Cn1nc(-c3ccc(F)cc3)ccc1=O)OCO2`, for which the max response, negative = inhibition was -11.4%.

These data come from PubChem BioAssay AID652054 (National Center for Advancing Translational Sciences (NCATS), 2013).
